Screening data from PubChem.
This is a sample that favours compounds with a hit; in the whole collection about 3.5% have one here.
BoNT-A LC inh2 = BoNT/A light chain protease inhibitors, primary screen, biochemical, flow cytometry, MLPCN library. Botulinum neurotoxin type A light chain protease (Clostridium botulinum A str. ATCC 3502). multiplex microsphere protease substrate cleavage. inhibition, % at 10 µM. hit rate 0.17% among 360,000. AID 588499, 2011; in the data active = inhibition above about 30%; inconclusive = no clear call, values can overlap the other calls
Autofluor counter = flagged as autofluorescent in microsphere protease counterscreen; compound autofluorescence counterscreen, microsphere flow cytometry; hits give high values; fluorescence intensity (test concentration not listed); hit rate 3.1% among 360,000; AID 624483; in the data active = fluorescence intensity above about 16000; inconclusive = no clear call, values can overlap the other calls
BoNT F protease = BoNT/F light chain protease inhibitors, primary screen, biochemical, flow cytometry, MLPCN library | hit rate 0.22% among 360,000 | inhibition, % at 10 µM | Botulinum neurotoxin type F light chain protease (Clostridium botulinum) | Multiplex microsphere protease cleavage assay; in the data active = inhibition above about 35%, passing the limit was not always enough; inconclusive = no clear call, values can overlap the other calls
BH1578 lux ind = inducers of Vibrio cholerae quorum light production without autoinducers, primary screen, BH1578 luxS cqsA deficient, single point; V. cholerae BH1578 lux reporter, luminescence, 6 h; activation, % at 18.7 µM; hit rate 0.16% among 350,000; in the data active = activation mostly above about 9.7%, no sharp cut-off; inconclusive = no clear call, values can overlap the other calls; inactive = mostly below about 3.7%
Anthrax LF inh2 = Bacillus anthracis LF protease inhibitors, primary screen, biochemical, multiplex microsphere, MLPCN library; Lethal factor (Bacillus anthracis), P15917; hit rate 0.12% among 360,000; inhibition, % at 10 µM; AID 588501, 2011; multiplex microsphere protease cleavage assay; in the data active = inhibition above about 30%; inconclusive = no clear call, values can overlap the other calls
BoNTA LC inh 1 = BoNT/A light chain protease inhibitors, confirmation, biochemical, flow cytometry, cherry pick 1; shares compounds with BoNT F protease; multiplex microsphere protease assay; inhibition, % at 10 µM; hit rate 3% among 720; in the data active = inhibition above about 32%
BoNTF LC inh 1 = BoNT/F light chain protease inhibitors, confirmation, biochemical, flow cytometry, cherry pick 1; multiplex microsphere protease cleavage assay; shares compounds with BoNT F protease; inhibition, % at 10 µM; 720 tested, under 10 active
Anthrax LF CP1 = Bacillus anthracis LF protease inhibitors, confirmation, biochemical, multiplex microsphere, cherry pick 1 | shares compounds with BoNT F protease | 720 tested, under 10 active | inhibition, % at 10 µM | multiplex microsphere protease cleavage assay | AID 602142, 2011
Numbers stand for hits; . = inactive; ? = inconclusive; / = no result given. Unless noted, the rule behind the calls is not given here.

SMILES	BoNT-A LC inh2	Autofluor counter	BoNT F protease	BH1578 lux ind	Anthrax LF inh2	BoNTA LC inh 1	BoNTF LC inh 1	Anthrax LF CP1
Cc1nn(-c2nnc(NC3CCCCC3)nn2)c(C)c1Br	34.7	.	.	.	.	.	.	.
S=c1nc(Cc2ccccc2)[nH]c2ccccc12	.	.	51.2	.	.	.	.	.
O=C(Cc1ccc(F)cc1)NC1CCCCCC1	.	.	.	.	.	/	/	/
COc1ccc(NS(=O)(=O)c2cccc(C(=O)Nc3ccccc3C(=O)O)c2)cc1	.	.	?	.	.	.	.	.
Cc1noc(C)c1CSc1ccccc1C(=O)N1CCN(c2ccccc2)CC1	.	.	.	.	.	/	/	/
Cc1ccc2cc3cc(C(=O)NCCN4CCOCC4)oc3nc2c1	.	.	34.6	.	.	.	.	.
CCc1cc2c(SCc3nc4sc(C(C)=O)c(C)c4c(=O)[nH]3)ncnc2s1	.	.	.	.	.	/	/	/
C=CCn1c(CSc2nc3ccccc3s2)nnc1SCC(=O)NCc1ccccc1	.	.	.	.	.	/	/	/
Cc1ccc(SCCC(=O)Nc2ccccc2C(=O)NC2CCCCC2)cc1	.	.	39.2	.	.	.	.	.
COc1cc(NC(=O)c2cccc(S(=O)(=O)N3CCCCC3)c2)cc(OC)c1OC	.	.	?	.	.	/	/	/
Cc1ccccc1NC(=O)c1cccc(S(=O)(=O)Nc2cccc(C(=O)O)c2)c1	.	.	?	.	.	.	.	.
O=c1c2c(-c3ccccc3)csc2nc2c3ccccc3c(NCCN3CCOCC3)nn12	32.5	.	.	.	.	.	.	.
CCc1ccc(C(=O)CN2C(=O)C(C)N(c3ccc(C)cc3)C2=O)cc1 (stereo not drawn)	.	.	49.9	.	.	.	.	.
Cc1ccc(NC(=O)CCCCCC2NC(=O)NC2C)cc1 (stereo not drawn)	.	.	71.4	.	.	.	.	.
CN(C)C(=O)N1CCC(C(=O)NCC2CCCO2)CC1 (stereo not drawn)	.	.	.	.	.	/	/	/
O=C(CN(C(=O)CNS(=O)(=O)c1ccc(F)cc1)c1ccccc1F)NCc1ccco1	.	.	34.9	.	.	.	.	.
COc1ccc(C2C(=O)N(C3CCCCC3)CC(=O)N2C2CCCCC2)cc1 (stereo not drawn)	.	.	.	.	.	/	/	/
O=C(Nc1nnc(/C=C/c2ccccc2)s1)c1ccco1	.	.	?	.	.	/	/	/
C=CCSc1nc(-c2ccc3c(c2)OCO3)cc(C(F)(F)F)c1C#N	30.7	.	.	.	.	.	.	.
CN(CC(=O)Nc1cccc(F)c1)C(=O)CCNC(=O)c1ccco1	.	.	.	.	.	/	/	/
COc1ccc2[nH]c(=O)c(C(c3nnnn3C3CCCCC3)N3CCN(C)CC3)cc2c1 (stereo not drawn)	.	.	.	.	.	/	/	/
COc1ccc(NC2CCCN(C(=O)C3=NN(C)C(=O)CC3)C2)cc1OC (stereo not drawn)	.	.	.	.	.	/	/	/
Nn1c(SCC(=O)N2CCOCC2)nnc1-c1ccc(Cl)cc1Cl	.	.	.	.	.	/	/	/
CC[n+]1ccccc1/C=C1\Sc2ccc(C)cc2N1C	.	.	.	.	.	/	/	/
Cc1ccc(C(=O)Nc2ccc(O)cc2C(=O)O)cc1	.	.	.	.	.	.	.	.
SMILES	BoNT-A LC inh2	Autofluor counter	BoNT F protease	BH1578 lux ind	Anthrax LF inh2	BoNTA LC inh 1	BoNTF LC inh 1	Anthrax LF CP1
OCC[C@@H]1C[C@H](O)[C@@H](O)[C@]2(OCCc3cc(C(F)(F)F)ccc32)O1	.	.	.	.	.	/	/	/
CC(C)C[C@@H](C(=O)N[C@@H](C(=O)O)c1ccccc1)N1C(=O)N2CCc3c([nH]c4ccccc34)[C@@]2(C)C1=O	.	.	.	.	.	/	/	/
COc1cccc(CN2CCNC(=O)C2CC(=O)N(C)CCC2CCOCC2)c1OC (stereo not drawn)	.	?	.	.	.	/	/	/
O=c1c2ccccc2nnn1-c1ccc(Br)cc1	.	.	40.8	.	.	.	.	.
Cc1nn(CC(=O)NCCc2cccs2)c(=O)c2cc3ccccc3n12	38.3	.	.	.	33.7	.	.	.
O=C(c1ccccc1)N1CCN(Cc2cccc(Oc3ccccc3)c2)CC1	.	.	38.2	.	.	.	.	.
O=C(N/N=C/c1ccc(F)cc1)c1cccc(NC(=O)c2ccc(F)cc2)c1	.	.	.	.	.	/	/	/
O=C(NC1CCCCC1)c1cc(C2CC2)nn1-c1ccccc1	.	.	.	.	.	/	/	/
CC(C)Cc1cc(C(=O)Nc2ccccc2)c2ccccc2n1	.	.	42.6	.	.	.	.	.
COc1ccccc1NC(=O)c1ccc(NC(=O)COC(=O)c2ccc(O)cc2)cc1	.	.	.	.	.	/	/	/
Cc1ccc(C(=O)Nc2ccc(O)cc2C(=O)O)cc1C	?	.	.	.	.	/	/	/
Clc1cccc(Cl)c1-c1noc(CN2CCOCC2)n1	?	.	?	.	36.1	.	.	.
O=C(Oc1c(-c2ccccc2)c(=O)n2c3c(cccc13)CC2)c1ccc(F)cc1	?	.	?	.	36.9	.	.	.
O=C(O)c1ccc(NS(=O)(=O)c2cccc(C(=O)Nc3cccc(C(=O)O)c3)c2)cc1	.	.	.	.	.	.	.	.
O=C(c1ccco1)N1CCN(c2ccc(F)cc2)CC1	.	.	.	.	.	/	/	/
COc1ccccc1CCNS(=O)(=O)CCNC(=O)c1ccc2c(c1)OCO2	.	?	.	.	.	/	/	/
O=c1cc(NCc2ccccc2)c2ccccc2o1	.	.	.	.	.	/	/	/
O=S(=O)(Nc1cc2nc3ccccc3nc2n1Cc1ccccc1)c1ccc(Cl)cc1	32.8	.	.	.	.	.	.	.
O=C(Nc1ccccc1C(=O)Nc1nncs1)c1ccccc1	.	.	39.6	.	.	.	.	.
OCC[C@@H]1C[C@@H](O)[C@H](O)[C@@]2(Cc3ccccc3CCO2)O1	.	.	.	.	.	/	/	/
CC(C)NC(=O)[C@H]1N2C(=O)c3ccccc3C2SC1(C)C (stereo partly drawn)	.	.	35.6	.	.	.	.	.
O=C(Nc1cccc(C(F)(F)F)c1)c1sc(Cl)nc1C(F)(F)F	.	.	40.1	.	33.3	.	.	.
CCCCOc1ccc(C(=O)N2CCN(c3ccc(N4CCOCC4)nn3)CC2)cc1	.	?	59.2	.	.	.	.	.
CC(C)N1CCc2c(sc(NC(=O)c3ccc(C(=O)c4ccccc4)cc3)c2C(N)=O)C1	.	.	.	.	.	/	/	/
O=C(COc1ccc(S(=O)(=O)NCc2ccccc2)cc1Cl)NCc1ccccn1	.	.	68.3	.	.	.	.	.
